# Reference: PubChem BioAssay AID743294 (Broad Institute, 2014)
# Potency and affinity values are given separately. Calls of active or inactive are those of the source.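 Rule for the calls: active = compounds lowering fluorescence whose fitted half-maximal dose is at most twice the top valid dose; inconclusive = flat fit between -70% and -30%, or poor curve fit; inactive = the rest.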
# Target: Caspase-8 (Homo sapiens) (UniProt Q14790)
# Assay: inhibitors of purified CASP8 protease – biochemical, Z-IETD-R110 fluorescence, cherry-picked samples, selectivity assay for caspase-6 inhibitor project, dose response (AID 743294)
# Sequence of Caspase-8 (Homo sapiens) (Q14790 whole entry, looked up): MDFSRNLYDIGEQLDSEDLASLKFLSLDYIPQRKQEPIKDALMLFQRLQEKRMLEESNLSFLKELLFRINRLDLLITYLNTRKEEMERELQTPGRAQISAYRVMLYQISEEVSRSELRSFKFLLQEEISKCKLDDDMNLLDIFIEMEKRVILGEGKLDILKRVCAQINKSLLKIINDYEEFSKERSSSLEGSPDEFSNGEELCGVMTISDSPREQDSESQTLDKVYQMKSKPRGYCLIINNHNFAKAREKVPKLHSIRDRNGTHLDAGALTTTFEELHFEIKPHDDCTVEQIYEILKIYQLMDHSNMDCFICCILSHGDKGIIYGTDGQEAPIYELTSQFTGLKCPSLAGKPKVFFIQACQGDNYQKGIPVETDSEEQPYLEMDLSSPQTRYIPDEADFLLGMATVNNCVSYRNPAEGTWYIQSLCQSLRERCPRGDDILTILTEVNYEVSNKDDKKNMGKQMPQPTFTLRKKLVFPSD
row,Structure (SMILES),outcome
1,CN1CCc2cc3c(c4c2C1Cc1ccccc1-4)OCO3 (configuration not stated),inactive
2,CC(Cc1ccc(O)cc1)NCC(O)c1ccc(O)c(O)c1 (configuration not stated),inactive
